# Data taken from the supplement of paper PMC6555819.
# System: VDR:RXRa (NR concentration 270 nM, RXRa partner concentration 90 nM)
# Experiment: PBM binding z-score (relative to random genomic background probes); higher = stronger binding; sequences stand for … in GC…GCGATTGACAGCGTAGAATGAAGG
# Method: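 Protein-binding microarray (Agilent 4x180K custom design, double-stranded 60-nt probes: 5' GC cap, 34-nt variable region, 24-nt constant primer region; full probe sequence given). Purified or IVT nuclear receptor:RXRα heterodimers (3:1 NR:RXRα, mostly 270:90 nM) or homodimers were incubated for 1 h in PBS with 2% milk and no ligand, then detected with Alexa488 antibodies. Fluorescence from o1-orientation probes (~5 replicates averaged) was converted to z-scores against 500 random hg19 background probes. Variable regions are seed direct-repeat (DR0–DR5) sites, all their single-nucleotide variants and half-site ablations.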
row,Sequence,PBM binding z-score
1,AGTCAAAGTTTATCTAGGTAACGTAAGATATGCT,0.584
2,AGTCAAAGTTCATCTAGGTAACATAAGATATGCT,5.33
3,AATAAAGGGTCATCGTAGGCCAGAGTACGCACAG,5.33
4,CCTGCTAGGTCATGGTCAGCGAATCTACAGTATG,1.5
5,TAGCCTAGGTTATGGGCCAGTATACCACGCGAAC,-0.0238
6,TCTATTAGTTGATTAGGGCAACCGAAACAGCGGA,0.711
7,AGAATGAGGTCACCAAAGATCAGGGAAACGCTTG,5.55
8,CGTCCAAGGTCAATGCTAGATCAGTGAAAGCATT,3.51
9,CCTTACGGGTCACGAGGTTGTAGCACGACGAGCG,5.26
10,TTGCCAAGGTGAAAGGTCGTTGATGCACGCCTTG,3.23
11,GCATATAGGTAATACAAGGTCAAAGTCCGATTGT,4.39
12,GCTGCTAGTTCAACTGATGGTCAGCTAAAGCTCG,0.168
13,CCTTACGGGTCACTCCAGGTTATATCATCGGAGT,4.52
14,GCTTACGGGTCCAAGGTTATAGCATGAATAGAAT,1.26
15,CGAACTAGGTCAAAGGACATTGAAAGGCGACGTA,1.88
16,ATCGAAAGGTCGTGAGGTAAGTATACAGAAAGGC,3.44
17,TAGCCTAGGTCATTCAGGGGCAAGTATAGAAAGC,5.23
18,GATACAGGGTCAAGGTCAGAGTACGCGTATTGAT,5.53
19,CGTCCAAGGTCACGGTCAGTGAAAGAGACTCGAA,5.13
20,TAGCCTAGGTCATGCGGGCCAATATAGTGTCGGC,3.64

row,Sequence,PBM binding z-score
1,CCTAGTTGTTCAGGAGGTCACACACCGGATATGA,3.9
2,ACTCGGTGGACAAAGGTCAGAGCTACGCCAGTGA,2.91
3,ATATGTAGGTTAGCTGGGGTCCTTCAGACTAGGC,0.978
4,CGTCAAAGATCAAGGTAACGTAACAGAAAGCAGC,-0.129
5,AGAATGAGGTCATACGTAGATCAGGGAAGAAAGT,5.41
6,GATACAGGGTCGGCTAGAGGCCAGAGTATGGAAA,0.547
7,CAAACTAGGTCACTAAAGGTCAAAGTCGAATGAC,6.48
8,CCGAGAAGGTTACGAGGGGGCATTCAGTGCGAAT,6.24
9,TCGAGTAGGTCACGGGGGCATTCAGGGATGAAGA,5.82
10,TTACCAAGGTCAAAGGTCGTTGATGCACGCCTTG,6.42
11,CGAACAAGGTCACCAGGACAGTGAAGAGGTTGGA,4.8
12,AATACAGGGTGACTAGGCCAGAGTAGGTACGAAT,0.257
13,CGAACTAGGTCATTGACAGGACAGTGGATAGTAA,2.15
14,AGAATGGGGTTACCAAAGATCAGGGAAACGCTTG,2.66
15,CAGCATAGGTCAGGGCCAGTATAGGAGGAACGTT,1.4
16,AGTCAAAGTTCAGGACGAGGTAACGTTAAGCACG,2.97
17,AGAATGAGGTTAAGTTCAGGGAAACAGAATACAT,3.33
18,CCAGACAGGTGAGAAGGTAACTCAGCCTCGATTA,0.116
19,ATATGTAGGTTACCTGGGGTCATTCAGACTAGGC,6.78
20,AGAATGAGGTCATTAAGATCAGGGAATTGCGGTC,5.8
